In PubChem BioAssay (NCATS):
Results filed as inconclusive are left out. A call without a number means that no potency is given here. The source made the active and inactive calls. The call rests on the fitted dose curve; in most records, active means well fitted inhibition curve with a large enough effect; inconclusive means small, poorly fitted or top-dose-only effect; inactive means no such curve, though single readings can be large or run the other way.

Tested on: Zika virus NS2B-NS3 protease (linked construct)
Assay: Primary screen NINDS Rhodamine qHTS for Zika virus inhibitors (AID 1347160); further: nearly all actives have a fitted effect of over 55% in size
Settings: purified NS2B-NS3 protease, Rhodamine110 substrate fluorescence; series mostly up to 57.1 µM
Summary of the method: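 Aprotinin served as in-plate control. Conditions: 25 nM linked NS2B-NS3, pH 8.0 Tris buffer, titrated compounds, 15 min preincubation and 15 min reaction with 1.5 microM Rhod110 substrate at room temperature.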

| SMILES | Potency | outcome |
| --- | --- | --- |
| COC(=O)c1c(C)cc(OC(=O)c2c(C)cc(OC)cc2OC)cc1O[C@@H]1O[C@H](CO)[C@@H](O)[C@H](O)[C@H]1O | inactive | – |
| CCNC(=O)Nc1ncc(-c2cc(-c3c(C)cc(OC)cc3C)nc(-c3cnccn3)n2)s1 | inactive | – |
| CC1(C)CCCC2(C)C1C(O)C=C(CO)C2(O)CO (centres undefined) | inactive | – |
| COc1nc2sc(C(=O)NC3CC3)c(N)c2c(C)c1Cl | inactive | – |
| C=C1CCC2C(C)(C)C(O)CCC2(C)C1CCC(C)CCOC(C)=O (centres undefined) | inactive | – |
| CC(=O)N1CCN(Cc2ccc([C@H](C)Nc3nccc(N4C(=O)OC[C@@H]4C(C)C)n3)cc2)CC1 | inactive | – |
| C=C[C@H]1[C@H](O[C@@H]2O[C@H](CO)[C@@H](O)[C@H](O)[C@H]2O)OC=C(C(=O)OC)[C@H]1C[C@@H]1c2cc(O)c(O)cc2CCN1C(C)=O | inactive | – |
| COc1ccc(CC2C(=O)NC(C)C(=O)N(C)C3Cc4ccc(cc4)Oc4cc(ccc4OC4OC(CO)C(O)C(O)C4O)CC(C(=O)NC(C)C(=O)NC(C)C(=O)N2C)N(C)C3=O)cc1 (centres undefined) | inactive | – |
| CO[C@H]1C[C@@H]2CC[C@@H](C)[C@@](O)(O2)C(=O)C(=O)N2CCCC[C@H]2C(=O)O[C@H]([C@H](C)C[C@@H]2CC[C@H](n3cnnn3)[C@H](OC)C2)CC(=O)[C@H](C)/C=C(\C)[C@@H](O)[C@@H](OC)C(=O)[C@H](C)C[C@H](C)/C=C/C=C/C=C/1C | inactive | – |
| CO/N=C(/C(=O)N[C@@H]1C(=O)N2C(C(=O)O)=C(Cn3ccc(=N)n3CCO)CS[C@H]12)c1csc(N)n1 | inactive | – |
| CC(C)Oc1ccc(C(=O)NC(CNC(=O)CN(C)C)Cc2ccc(-c3cn4cccc(C(C)O)c4n3)cc2)cc1Cl (centres undefined) | inactive | – |
| Cc1cc2c(F)c(Oc3ncnn4cc(OCC(C)O)c(C)c34)ccc2[nH]1 (centres undefined) | inactive | – |
| CC(C)[C@@H]1C(=O)N(S(C)(=O)=O)[C@@H]2CCN(C(=O)/C=C/CN3CCCCC3)[C@H]21 | inactive | – |
| C[C@@H]([C@@H](O)c1ccc(O)cc1)N1CCC(O)(c2ccccc2)CC1 | inactive | – |
| CC1(C)CC2C=C(C(=O)O)C3COC(=O)C(O)(CO)C23C1 (centres undefined) | inactive | – |
| COc1ccc(F)cc1-c1cc(NC(=O)[C@@H]2CCCNC2)ncc1Cl | inactive | – |
| Cn1c(=O)cc(N2CCCC(N)C2)n(Cc2cc(F)ccc2C#N)c1=O (centres undefined) | inactive | – |
| C[C@@H]1O[C@@H](O[C@H]2[C@H](O)[C@@H](O[C@@H]3O[C@H](CO)[C@@H](O)[C@H](O[C@@H]4O[C@H](CO)[C@@H](O)[C@H](O)[C@H]4O)[C@H]3O)[C@H](O[C@H]3CC[C@@]4(C)C(=CC[C@@H]5C4CC[C@@]4(C)C5C[C@@H]5OC6(CC[C@@](C)(CO[C@@H]7O[C@H](CO)[C@@H](O)[C@H](O)[C@H]7O)O6)[C@@H](C)[C@@H]54)C3)O[C@@H]2CO)[C@H](O)[C@H](O)[C@H]1O (some centres undefined) | – | inactive [at 10.7 µM] |
| COc1ccc([C@H]2CNC(=O)C2)cc1OC1CCCC1 | inactive | – |
| C=CC1C(OC2OC(CO)C(O)C(O)C2O)OC=C(C(=O)OC)C1CC(=O)OCC1C(C)C(O)CC1C(CO)COC(=O)CC1C(C(=O)O)=COC(OC2OC(CO)C(O)C(O)C2O)/C1=C\C (centres undefined) | inactive | – |

| SMILES | Potency | outcome |
| --- | --- | --- |
| CC(C)(C)c1cc(Br)cc([C@H](CC(=O)O)NC(=O)CNC(=O)c2cc(O)cc(NC3=NCC(O)CN3)c2)c1 (some centres undefined) | inactive | – |
| COC(=O)C1=CO[C@@H](O[C@@H]2O[C@H](CO)[C@@H](O)[C@H](O)[C@H]2O)[C@@H]2C(CO)=CC[C@]12O | inactive | – |
| C=C1C[C@@]23CCC4[C@@](C)(CCC[C@@]4(C)C(=O)OC)C2CC[C@@H]1C3 (some centres undefined) | inactive | – |
| Nc1nc2c(ncn2[C@@H]2O[C@@H]3COP(=O)(O)O[C@H]3[C@H]2O)c(=O)[nH]1 | inactive | – |
| CC(C)(C(=O)NCC(F)(F)C(F)(F)F)C(=O)NC1C(=O)Nc2ccccc2-c2ccccc21 (centres undefined) | inactive | – |
| CCN1CCN(Cc2ccc(Nc3ncc(F)c(-c4cc(F)c5nc(C)n(C(C)C)c5c4)n3)nc2)CC1 | inactive | – |
| NC(=O)Nc1cc(-c2cccc(F)c2)sc1C(=O)NC1CCCNC1 (centres undefined) | inactive | – |
| COc1ccc(-c2nc(-c3ccc(-c4cccc(Cl)c4)o3)[nH]c2-c2ccc(OC)cc2)cc1 | inactive | – |
| COc1cc(C(=O)O)ccc1OC1OC(CO)C(O)C(O)C1O (centres undefined) | inactive | – |
| O=C(O)c1ccc(CN2CCC(CN[C@@H]3C[C@H]3c3ccccc3)CC2)cc1 | inactive | – |
| CN[C@H](CC(C)C)C(=O)N[C@H]1C(=O)N[C@@H](CC(N)=O)C(=O)N[C@H]2C(=O)N[C@H]3C(=O)N[C@H](C(=O)N[C@H](C(=O)O)c4cc(O)cc(O)c4-c4cc3ccc4O)[C@H](O[C@H]3C[C@](C)(N)[C@@H](O)[C@H](C)O3)c3ccc(c(Cl)c3)Oc3cc2cc(c3O[C@@H]2O[C@H](CO)[C@@H](O)[C@H](O)[C@H]2O[C@H]2C[C@](C)(NCc3ccc(-c4ccc(Cl)cc4)cc3)[C@@H](O)[C@H](C)O2)Oc2ccc(cc2Cl)[C@H]1O | inactive | – |
| CC1OC(OC2C(OC3C(O[C@H]4CC[C@@]5(C)C(CC[C@]6(C)C5C(=O)C=C5C7CC(C)(C)CC(O)[C@]7(C)CC[C@]56C)C4(C)C)OC(C(=O)O)C(O)C3O)OCC(O)C2O)C(O)C(O)C1O (some centres undefined) | inactive | – |
| CC(=O)OC[C@]12[C@H](OC(C)=O)C(=O)[C@@H]3[C@@H](OC(C)=O)[C@@]14O[C@@]3(C)COC(=O)c1cccnc1[C@@H](C)[C@H](C)C(=O)O[C@@H]([C@H](O)[C@@H]2OC(C)=O)[C@]4(C)O | inactive | – |
| CC(=O)N1CCc2ccc(O)c(OC3OC(COC4OCC(O)(CO)C4O)C(O)C(O)C3O)c2C1Cc1ccc(O)cc1 (centres undefined) | inactive | – |
| CC(O)/C=C/C1(O)C2(C)COC1(C)CC(O)C2 (centres undefined) | inactive | – |
| CC1COC2(OC3CC4C5CC(O[C@@H]6O[C@H](C)[C@@H](O[C@@H]7O[C@@H](C)[C@H](O)[C@@H](O)[C@H]7O)[C@H](O)[C@H]6O)C6CC(O)CCC6(C)C5CCC4(C)C3C2C)C(O)C1 (some centres undefined) | inactive | – |
| CC(O)CO[C@@H]1O[C@H](CO)[C@@H](O)[C@H](O)[C@H]1O (some centres undefined) | inactive | – |
| CC1=CCC(C(C)(C)O[C@@H]2O[C@H](CO[C@@H]3O[C@@H](C)[C@H](O)[C@@H](O)[C@H]3O)[C@@H](O)[C@H](O)[C@H]2O)CC1 (some centres undefined) | inactive | – |
| C[C@@H]1CC[C@]2(C(=O)O[C@@H]3O[C@H](CO)[C@@H](O)[C@H](O)[C@H]3O)CC[C@]3(C)C(=CCC4[C@@]5(C)C[C@@H](O)[C@H](O)[C@](C)(C(=O)O)C5CC[C@]43C)[C@@H]2[C@]1(C)O (some centres undefined) | inactive | – |
